The target in test [1] is Nuclear receptor coactivator 3 (Homo sapiens) (UniProt Q9Y6Q9). In words: NCOA3 GAL4-fusion reporter inhibition – cell-based, luminescence, quadruplicate, confirmation (AID 588792;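 active means mean inhibition over 43.08%, the solvent-only control mean plus 3 SD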;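 further: 0% = DMSO treated cells and 100% = gossypol at 36 µM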). The settings on record: HEK293 GAL4-SRC3 luciferase reporter, at 3.6 µM, active compounds read high.
Test [2] deals with transactivating tegument protein VP16 (Human herpesvirus 1), Gal4-VP16 luciferase reporter. In words: repression of VP16-driven luciferase reporter – cell-based, luminescence, high throughput, counter-screen for SRC3 inhibitor project (AID 588794; in the data active means inhibition above about 30%). The conditions noted are these: mammalian cells, at 3.6 µM, active compounds read high.
Test [3] has as its target Nuclear receptor coactivator 1 (Homo sapiens) (UniProt Q15788). In words: NCOA1 GAL4-fusion reporter inhibition – cell-based, luminescence, quadruplicate, confirmation (AID 588820;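 active means mean inhibition above 46.68%, the untreated control wells mean plus 3 SD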;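 further: 0% = DMSO wells and 100% = gossypol 36 µM treated wells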). The settings on record: HEK293 GAL4-SRC1 luciferase reporter, at 3.6 µM, active compounds read high.
Test [4] is described as follows: repression of VP16-driven luciferase reporter – cell-based, luminescence, high throughput, counter-screen for SRC1 inhibitor project (AID 588824; in the data active means inhibition above about 25%). The settings on record: cell-based VP16 transactivation luciferase luminescence; at 3.6 µM; active compounds read high.
A short description of test [5]: StAR promoter reporter inhibitors, counter-screen for LRH-1 inverse agonist project, cell-based, luminescence, high throughput (AID 651611; in the data active means inhibition above about 28%). The conditions noted are these: StAR promoter luciferase reporter counterscreen, at 3.6 µM, active compounds read high.
The target in test [6] is Nuclear receptor subfamily 5 group A member 2 (Homo sapiens) (UniProt O00482). Briefly: NR5A2 activity suppression in reporter cells – cell-based, luminescence, confirmation (AID 651613; in the data active means inhibition above about 42%;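 further: HEK293T cells co-transfected with LRH-1 and StAR promoter luciferase reporter; 0% = vehicle wells and 100% = parental cells lacking receptor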). The conditions noted are these: cell-based LRH-1 luciferase reporter, inverse agonism; at 3.6 µM; active compounds read high.
Test [7] has as its target Steroidogenic factor 1 (Homo sapiens) (UniProt Q13285). Briefly: inverse agonism at SF1 nuclear receptor – cell-based, luminescence, high throughput, counter-screen for LRH-1 inverse agonist project (AID 651614).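 Further: cells cotransfected with StAR promoter reporter and SF1 expression vector; 0% = vehicle on cells with receptor and 100% = vehicle on cells lacking receptor.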 The settings on record: cell-based SF1 luciferase reporter, at 3.6 µM, active compounds read high.
The nature of test [8]: compounds suppressing VP16-driven luciferase signal – cell-based, luminescence, high throughput, counter-screen for LRH-1 inverse agonist project (AID 651615; in the data active means inhibition above about 33%). The settings on record: Gal4-VP16 luciferase reporter cells, at 3.6 µM, active compounds read high.

Values without a mark were called inactive. Activity calls are given as the source filed them. Unless noted, no stated cut-off is given here; in the data, active means inhibition above about 44%; inactive means the rest.

Nuclear receptor coactivator 3 (Homo sapiens), sequence (Q9Y6Q9 whole entry, looked up, the tested form may be a part): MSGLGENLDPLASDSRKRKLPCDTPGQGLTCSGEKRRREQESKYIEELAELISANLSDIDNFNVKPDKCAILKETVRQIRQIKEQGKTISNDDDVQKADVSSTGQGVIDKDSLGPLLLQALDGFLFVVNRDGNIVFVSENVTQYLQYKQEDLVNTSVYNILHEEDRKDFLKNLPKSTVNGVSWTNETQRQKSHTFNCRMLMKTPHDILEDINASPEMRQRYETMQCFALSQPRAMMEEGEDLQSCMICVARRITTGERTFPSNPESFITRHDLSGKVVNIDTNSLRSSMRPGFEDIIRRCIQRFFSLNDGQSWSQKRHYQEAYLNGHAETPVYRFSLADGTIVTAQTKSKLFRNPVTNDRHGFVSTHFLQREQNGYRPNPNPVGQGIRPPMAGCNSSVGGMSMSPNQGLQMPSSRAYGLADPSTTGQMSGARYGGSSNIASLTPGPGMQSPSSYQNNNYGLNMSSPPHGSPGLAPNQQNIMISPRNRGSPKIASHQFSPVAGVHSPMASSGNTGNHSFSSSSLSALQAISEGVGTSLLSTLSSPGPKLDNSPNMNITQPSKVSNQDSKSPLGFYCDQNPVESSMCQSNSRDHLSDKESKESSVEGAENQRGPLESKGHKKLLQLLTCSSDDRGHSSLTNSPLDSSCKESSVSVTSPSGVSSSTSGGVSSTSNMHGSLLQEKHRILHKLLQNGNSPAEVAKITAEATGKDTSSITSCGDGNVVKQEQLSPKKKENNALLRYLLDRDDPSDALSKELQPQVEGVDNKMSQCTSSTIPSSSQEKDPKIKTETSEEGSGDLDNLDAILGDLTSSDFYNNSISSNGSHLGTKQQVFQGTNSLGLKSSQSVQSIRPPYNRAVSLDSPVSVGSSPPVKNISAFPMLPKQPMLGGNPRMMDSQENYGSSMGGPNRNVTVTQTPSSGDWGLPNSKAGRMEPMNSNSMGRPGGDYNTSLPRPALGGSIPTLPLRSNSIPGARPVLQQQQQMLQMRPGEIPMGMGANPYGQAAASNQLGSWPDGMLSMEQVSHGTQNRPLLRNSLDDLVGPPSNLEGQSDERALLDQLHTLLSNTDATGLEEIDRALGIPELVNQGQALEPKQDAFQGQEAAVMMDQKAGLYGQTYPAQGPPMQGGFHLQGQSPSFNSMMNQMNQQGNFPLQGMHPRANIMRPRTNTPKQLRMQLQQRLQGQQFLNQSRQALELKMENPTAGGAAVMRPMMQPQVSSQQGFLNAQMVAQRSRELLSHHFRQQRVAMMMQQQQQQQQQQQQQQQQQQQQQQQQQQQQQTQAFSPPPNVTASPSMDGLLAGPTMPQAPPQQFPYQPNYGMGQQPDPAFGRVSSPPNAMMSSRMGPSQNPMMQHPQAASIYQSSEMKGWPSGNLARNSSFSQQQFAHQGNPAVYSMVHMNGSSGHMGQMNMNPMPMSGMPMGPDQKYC
Steroidogenic factor 1 (Homo sapiens), sequence (Q13285 whole entry, looked up, the tested form may be a part): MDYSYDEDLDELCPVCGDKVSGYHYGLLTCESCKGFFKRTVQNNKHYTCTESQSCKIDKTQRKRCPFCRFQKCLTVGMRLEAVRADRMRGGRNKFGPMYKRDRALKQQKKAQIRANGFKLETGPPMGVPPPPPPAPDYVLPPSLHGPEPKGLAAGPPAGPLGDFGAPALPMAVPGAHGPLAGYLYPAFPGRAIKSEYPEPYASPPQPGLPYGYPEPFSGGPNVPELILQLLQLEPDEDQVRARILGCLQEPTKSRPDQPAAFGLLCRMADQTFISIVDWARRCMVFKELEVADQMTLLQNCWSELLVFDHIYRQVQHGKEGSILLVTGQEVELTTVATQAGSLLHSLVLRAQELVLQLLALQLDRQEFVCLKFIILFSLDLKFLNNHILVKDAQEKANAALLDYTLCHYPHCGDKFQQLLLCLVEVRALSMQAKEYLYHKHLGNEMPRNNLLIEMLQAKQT
Nuclear receptor coactivator 1 (Homo sapiens), sequence (Q15788 whole entry, looked up, the tested form may be a part): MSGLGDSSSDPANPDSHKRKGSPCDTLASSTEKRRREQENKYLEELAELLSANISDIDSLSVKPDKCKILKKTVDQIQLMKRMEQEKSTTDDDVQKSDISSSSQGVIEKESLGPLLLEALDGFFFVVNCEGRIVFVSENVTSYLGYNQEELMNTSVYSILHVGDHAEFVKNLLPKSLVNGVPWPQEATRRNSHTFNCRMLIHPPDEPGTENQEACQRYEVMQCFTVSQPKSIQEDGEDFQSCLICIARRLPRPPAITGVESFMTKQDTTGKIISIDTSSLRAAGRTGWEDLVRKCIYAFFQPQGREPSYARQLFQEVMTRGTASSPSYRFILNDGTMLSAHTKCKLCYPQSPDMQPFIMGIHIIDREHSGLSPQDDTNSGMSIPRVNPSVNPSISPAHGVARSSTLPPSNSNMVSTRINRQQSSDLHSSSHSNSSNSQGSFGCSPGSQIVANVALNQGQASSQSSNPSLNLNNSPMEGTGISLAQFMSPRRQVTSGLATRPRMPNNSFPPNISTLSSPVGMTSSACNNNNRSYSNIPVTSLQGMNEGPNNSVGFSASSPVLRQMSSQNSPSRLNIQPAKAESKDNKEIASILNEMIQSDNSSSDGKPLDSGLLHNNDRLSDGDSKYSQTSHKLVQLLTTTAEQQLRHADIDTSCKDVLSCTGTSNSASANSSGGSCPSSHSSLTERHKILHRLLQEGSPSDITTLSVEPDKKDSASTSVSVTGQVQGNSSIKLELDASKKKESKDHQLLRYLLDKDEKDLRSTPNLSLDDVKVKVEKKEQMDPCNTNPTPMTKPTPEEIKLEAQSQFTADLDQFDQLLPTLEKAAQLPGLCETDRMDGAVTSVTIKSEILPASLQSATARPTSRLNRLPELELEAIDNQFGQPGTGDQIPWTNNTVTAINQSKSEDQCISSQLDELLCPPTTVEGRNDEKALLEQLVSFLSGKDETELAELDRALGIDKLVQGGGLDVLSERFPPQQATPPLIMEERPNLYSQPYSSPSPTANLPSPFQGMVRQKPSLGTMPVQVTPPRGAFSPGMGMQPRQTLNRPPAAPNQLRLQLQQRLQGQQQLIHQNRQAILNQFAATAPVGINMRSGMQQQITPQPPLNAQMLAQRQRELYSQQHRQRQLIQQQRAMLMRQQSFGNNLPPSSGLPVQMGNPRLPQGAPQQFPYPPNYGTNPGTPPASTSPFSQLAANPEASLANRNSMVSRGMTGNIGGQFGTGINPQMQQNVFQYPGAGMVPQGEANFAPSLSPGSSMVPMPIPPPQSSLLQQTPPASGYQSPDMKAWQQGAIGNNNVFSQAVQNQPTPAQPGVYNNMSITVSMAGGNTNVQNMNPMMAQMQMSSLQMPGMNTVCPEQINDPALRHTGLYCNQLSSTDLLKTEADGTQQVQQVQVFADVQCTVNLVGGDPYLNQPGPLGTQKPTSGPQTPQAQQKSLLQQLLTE
Nuclear receptor subfamily 5 group A member 2 (Homo sapiens), sequence (O00482 whole entry, looked up): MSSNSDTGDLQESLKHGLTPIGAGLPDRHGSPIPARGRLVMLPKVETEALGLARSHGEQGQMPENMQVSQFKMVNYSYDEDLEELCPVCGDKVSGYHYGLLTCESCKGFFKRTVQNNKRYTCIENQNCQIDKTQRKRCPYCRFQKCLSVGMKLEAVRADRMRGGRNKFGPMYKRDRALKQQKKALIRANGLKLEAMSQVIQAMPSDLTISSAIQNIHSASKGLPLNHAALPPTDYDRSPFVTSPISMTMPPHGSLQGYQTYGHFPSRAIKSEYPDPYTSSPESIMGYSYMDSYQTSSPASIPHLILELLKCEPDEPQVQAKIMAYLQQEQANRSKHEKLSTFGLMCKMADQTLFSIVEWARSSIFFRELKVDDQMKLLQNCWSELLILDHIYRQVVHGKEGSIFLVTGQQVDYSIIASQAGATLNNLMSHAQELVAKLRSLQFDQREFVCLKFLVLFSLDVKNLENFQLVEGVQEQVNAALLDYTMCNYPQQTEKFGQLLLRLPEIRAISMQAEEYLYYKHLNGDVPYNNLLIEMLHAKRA

As for `c1ccc2cc3c(NCCN4CCOCC4)ccnc3cc2c1`, the inhibition was 22.8% in test [1]; 44.7% (active) in test [2]; 38.6% in test [3]; 45.4% (active) in test [4]; 35.6% (active) in test [5]; 83.1% (active) in test [6]. Moreover, the inhibition is 55.6% (active) in test [7] and 55.8% (active) in test [8].
Regarding `c1ccc(-c2ccc(-c3nc(-c4ccccn4)no3)cc2)cc1`, the inhibition in test [1] was 43.5% (active); in test [2], 35.9% (active); in test [3], -28.2%; in test [4], 39.4% (active); in test [5] it was 42.4% (active); in test [6] it was 13.6%. Besides, the inhibition in test [7] was 54.8% (active); in test [8] it was 30.9% (active).
Take `CC1CCc2nc(NC(=O)CSc3nc4ccccc4o3)sc2C1` (stereo unspecified): the inhibition in test [1] is 14.2%; in test [2] it was 15.8%; in test [3] it was -11.1%; in test [4] it was -33.6%; in test [5] it was 5.74%; in test [6], -27.5%. Moreover, the inhibition in test [7] was 7.34%; in test [8], -33.5%.
For the molecule `N=c1c2c(n(Cc3ccc(Br)cc3)c3c1CCC3)CCCC2`, the inhibition in test [1] was 51.3% (active); in test [2] it was 67.7% (active); in test [3] it was 45.7%; in test [4], 70.5% (active); in test [5], 60.2% (active); in test [6] it was 111% (active). The inhibition was 86.3% (active) in test [7] and 89.9% (active) in test [8].
For `CCCCCC[n+]1ccccc1/C=C/c1ccc(N(C)C)cc1`, the inhibition in test [1] is 89.5% (active); in test [2], 88.2% (active); in test [3], 64% (active); in test [4], 86.2% (active); in test [5] it was 81.5% (active); in test [6] it was 110% (active). In addition, the inhibition in test [7] is 94.8% (active); in test [8], 94.7% (active).
As for `Cc1ccc(N(CCC#N)C(=O)CCl)cc1C`, the inhibition in test [1] is 54.3% (active); in test [2] it was 14.7%; in test [3] it was 7.31%; in test [4], 28.4% (active); in test [5], 14.8%; in test [6], 58.5% (active). Also, the inhibition in test [7] is 49.2% (active); in test [8], 15.7%.
For `C=CCn1c(C)cc(C(=O)CN2C(=O)c3ccccc3S2(=O)=O)c1C`, the inhibition in test [1] is 89.7% (active); in test [2], 74.1% (active); in test [3], 77.3% (active); in test [4], 72.7% (active); in test [5] it was 89% (active); in test [6] it was 91.1% (active). Also, the inhibition in test [7] is 90.7% (active); in test [8] it was 83.8% (active).
In the case of `CC[n+]1ccccc1/C=C1\Sc2ccc(C)cc2N1C`, the inhibition in test [1] is 25.7%; in test [2], 64.6% (active); in test [3], 23.8%; in test [4], 67.7% (active); in test [5], 40% (active); in test [6], 75.7% (active). The inhibition in test [7] was 70.3% (active); in test [8] it was 74.5% (active).
Regarding `CN(Cc1cnc2nc(N)nc(N)c2n1)c1ccc(C(=O)NC(CCC(=O)O)C(=O)O)c2ccccc12` (stereo unspecified), the inhibition in test [1] is 63.8% (active); in test [2], 15%; in test [3], 68% (active); in test [4] it was 13.2%; in test [5] it was 77.9% (active); in test [6], 45.5% (active). The inhibition was 47.6% (active) in test [7] and 12.9% in test [8].
As for `Cc1cc([N+](=O)[O-])nn1Cc1ccc(C(=O)N/N=C/c2ccc(O)cc2O)cc1`, the inhibition in test [1] is 54.5% (active); in test [2] it was 63.4% (active); in test [3] it was 48.5% (active); in test [4] it was 66.9% (active); in test [5], 80.8% (active); in test [6], 97% (active). Besides, the results for the inhibition in test [7] and in test [8] were 88.1% (active) and 87.9% (active), respectively.
As for `Cc1ccc(S(=O)(=O)/N=C2\C=C(Nc3ccc(O)cc3)C(=O)c3ccccc32)cc1`, the inhibition was 91.8% (active) in test [1]; 83.1% (active) in test [2]; 71.1% (active) in test [3]; 86.3% (active) in test [4]; 90.3% (active) in test [5]; 106% (active) in test [6]. Further, the inhibition is 94.6% (active) in test [7] and 96% (active) in test [8].
On to `COC(=O)c1c(NC(=O)c2cccc([N+](=O)[O-])c2)sc(C(N)=O)c1C`, for which the inhibition in test [1] was 23.4%; in test [2], 55.9% (active); in test [3], 18.9%; in test [4], 47.2% (active); in test [5], 46.9% (active); in test [6], 84.6% (active). In addition, the inhibition in test [7] was 80.5% (active); in test [8], 69.2% (active).
For the molecule `C=CS(=O)(=O)N(Cc1ccc(Cl)c(Cl)c1)C[C@@H](O)CO`, the inhibition was 42.6% in test [1]; 19.1% in test [2]; 8.46% in test [3]; 13.3% in test [4]; 55.4% (active) in test [5]; 50.4% (active) in test [6]. The inhibition was 58% (active) in test [7] and 28.3% in test [8].
With `CN(Cc1cnc2nc(N)nc(N)c2n1)c1ccc(C(=O)N[C@@H](CCC(=O)O)C(=O)O)cc1`, the inhibition in test [1] is 66.7% (active); in test [2] it was 12.6%; in test [3] it was 35%; in test [4], 8.93%; in test [5] it was 76.9% (active); in test [6], 54.9% (active). In addition, the inhibition was 55.4% (active) in test [7] and 22.7% in test [8].
On to `Cc1onc(-c2ccccc2)c1C(=O)NC(=S)NNC(=O)c1ccccc1O`, for which the inhibition in test [1] is 54.8% (active); in test [2], 82% (active); in test [3], 66.5% (active); in test [4], 77.6% (active); in test [5], 70% (active); in test [6], 96.8% (active). For the same molecule, the inhibition was 83.4% (active) in test [7] and 83.3% (active) in test [8].
On to `CCC1(O)C(=O)OCc2c1cc1n(c2=O)Cc2cc3c(N)cccc3nc2-1` (stereo unspecified), for which the inhibition in test [1] is 89.6% (active); in test [2], 77.9% (active); in test [3], 54.4% (active); in test [4], 71.3% (active); in test [5], 83.6% (active); in test [6], 104% (active). Further, the inhibition was 92.1% (active) in test [7] and 79.6% (active) in test [8].
Consider `Cc1nc2ccc(NC(=O)c3cccs3)cc2c(=O)n1Cc1ccc(Cl)cc1`, for which the inhibition in test [1] is 4.95%; in test [2], 15.8%; in test [3] it was -3.3%; in test [4] it was 23.8%; in test [5], 27.4%; in test [6], 52.7% (active). For the same molecule, the values for the inhibition in test [7] and in test [8] were 55% (active) and 40.8% (active), respectively.

Source of the values: PubChem BioAssay.
